# GRIN3A LBD mod: modulators (binders) of human NR3A ligand-binding domain. NR3A LBD differential scanning fluorimetry, Tm shift; 0% = protein alone, 100% = glycine-bound protein. Tm shift relative to glycine control, % at 25 µM. hit rate 2.5% among 340,000. AID 1259313;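 active means melting temperature shift of at least 10% of the positive control shift, at one fixed dose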
# SUMO Mot1 rescue: blocks SUMOylation pathway, rescuing yeast Mot1-301 growth. S. cerevisiae Mot1-301 growth rescue, ATP luminescence, 38.5C; percent above DMSO median, 100 means doubled. growth rescue, % at 18.8 µM. hit rate 1% among 320,000;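 active means every valid replicate shows activation above 250% relative to neutral control wells; inactive means the rest, any valid replicate at or below 250%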
# H9c2 protect: protects H9c2 cardiomyocytes from peroxide injury. AID 588492. protection from H2O2 cell death, % at 20 µM. H2O2 injury protection, ATPLite, 2 h. hit rate 0.63% among 360,000;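 active means compounds giving at least 50% protection of heart cells from peroxide-induced death in the single-dose screen, raw or plate-pattern-corrected value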
# AHR activator: activators of human aryl hydrocarbon receptor; P35869; hit rate 2.5% among 320,000; activation, % at 5 µM; AHR-responsive luciferase reporter cells, luminescence; in the data active means activation above about 47%
# Target sequence (P35869 whole entry, looked up): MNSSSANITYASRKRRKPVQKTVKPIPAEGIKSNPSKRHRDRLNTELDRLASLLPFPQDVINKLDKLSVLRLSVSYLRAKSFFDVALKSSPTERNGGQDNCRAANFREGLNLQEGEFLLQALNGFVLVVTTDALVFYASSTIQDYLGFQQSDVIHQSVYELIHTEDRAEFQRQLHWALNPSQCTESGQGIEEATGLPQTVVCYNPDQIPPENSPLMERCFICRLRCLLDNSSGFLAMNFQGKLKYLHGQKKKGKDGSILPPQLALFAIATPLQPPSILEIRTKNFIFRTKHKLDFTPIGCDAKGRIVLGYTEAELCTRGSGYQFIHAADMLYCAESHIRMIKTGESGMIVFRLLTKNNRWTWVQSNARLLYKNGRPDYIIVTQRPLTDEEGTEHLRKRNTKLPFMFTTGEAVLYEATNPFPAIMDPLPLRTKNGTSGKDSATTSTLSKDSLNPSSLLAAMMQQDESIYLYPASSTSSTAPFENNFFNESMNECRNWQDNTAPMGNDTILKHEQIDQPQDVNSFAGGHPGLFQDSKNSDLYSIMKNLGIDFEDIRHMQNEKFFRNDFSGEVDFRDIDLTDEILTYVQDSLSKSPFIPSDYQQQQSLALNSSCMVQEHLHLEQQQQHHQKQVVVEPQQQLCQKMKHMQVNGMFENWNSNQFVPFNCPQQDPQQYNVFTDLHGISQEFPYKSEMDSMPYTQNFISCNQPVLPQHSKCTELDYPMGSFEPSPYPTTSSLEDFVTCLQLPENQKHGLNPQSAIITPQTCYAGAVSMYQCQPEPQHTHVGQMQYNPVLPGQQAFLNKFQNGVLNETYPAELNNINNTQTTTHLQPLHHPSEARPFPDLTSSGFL
# NTR1 agonist: activates human neurotensin receptor 1 | P30989 | NTR1-U2OS beta-arrestin-GFP spot imaging, agonist mode | activation, % at 20 µM | hit rate 0.17% among 330,000;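 active means activation at or above 40% of the spot to cytoplasm intensity ratio, with at least 20 cells analyzed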
# AI-2 QS mod: modulates the Vibrio harveyi AI-2 quorum sensing system. Vibrio harveyi JMH597 AI-2 luminescence/OD600 ratio, 9 h; hits give low values; strain lacks LuxN and CqsS sensors; 0 = neutral-control median. activity change, % at 7.5 µM. hit rate 0.4% among 300,000. AID 2094; in the data active means activity change below about -75%, passing the limit was not always enough;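 further: luminescence divided by OD600 gain over 9 h not by final OD600 alone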
# Numbers stand for hits; - = inactive; . = not tested or not shown. A selection: hits, their analogues and other compounds. The true share with any hit is near 6.2%.
SMILES,GRIN3A LBD mod,SUMO Mot1 rescue,H9c2 protect,AHR activator,NTR1 agonist,AI-2 QS mod
O=C(NCCc1c[nH]c2ccccc12)c1ccc2nc[nH]c2c1,27,-,-,-,-,-
CC(=O)Nc1cccc(NC(=O)c2ccc(COc3ccccc3)cc2)c1,-,.,-,.,-,-
COc1cc(/C=C2/C(=O)ON=C2c2ccccc2)ccc1O,11,-,-,-,-,-
C[C@H]1CN([C@@H](C)CO)C(=O)CCCn2cc(nn2)CO[C@@H]1CN(C)C(=O)Nc1ccccc1C(F)(F)F,.,.,-,.,.,.
Cc1[nH][nH]c(=O)c1N=Nc1ccccc1Cl,-,-,-,-,-,-
O=S(=O)(Nc1c(O)ccc2ccccc12)c1ccccc1,-,-,-,54.3,-,-
Cc1ccc(C(=O)c2nocc2C(=O)c2cccs2)cc1,15.8,-,-,-,-,-
COC(=O)c1ccc(N2C(=O)CC(N(C)CCc3ccc(OC)c(OC)c3)C2=O)cc1 (stereo not drawn),-,302.6,-,-,-,-
O=C(N/N=C/c1c[nH]c2ccccc12)c1ccc(O)c(O)c1,28,-,-,-,-,-
Cc1ccc(NC(=O)c2ccc(NCc3ccco3)c([N+](=O)[O-])c2)cc1Cl,15,-,-,-,-,-
C[C@H]1CN([C@@H](C)CO)C(=O)c2cccc(NC(=O)C3CC3)c2O[C@H]1CN(C)S(=O)(=O)c1ccccc1,-,-,-,-,-,.
COc1ccccc1NC(=O)CSc1nnc2ccc(-c3cccnc3)nn12,-,-,-,58.2,-,-
Cn1cnc(S(=O)(=O)NC2CCN(Cc3c(F)cccc3Cl)CC2)c1,-,-,-,-,-,-
CC(=O)n1cc([C@H]2C=C(C(=O)Nc3ccccc3)O[C@@H](OCCCCO)C2)c2ccccc21,-,-,-,-,-,-
O=C1C(=Cc2cccs2)Oc2ccccc21,-,.,-,.,.,.
O=C(Cc1sc(-c2ccccc2)nc1-c1ccccc1)Nc1ccc(Cl)cc1,24,.,-,-,-,-
CCC1=[N+](CC(=O)c2ccc(Br)cc2)CCn2c(C)ccc21,-,-,-,73,-,-
COc1ccc(OC)c(NC(=O)NNC(=O)COc2ccc(F)cc2F)c1,-,-,-,-,-,-
C=CCOc1ccccc1/C=N/NC(=O)c1ccc(Cl)cc1Cl,-,-,-,69,-,-
Cc1ccc(NC(=O)c2ccc3nc[nH]c3c2)c(O)c1,-,-,-,65,-,-
N#Cc1c2ccc(O)cc2n2ccccc12,-,-,69,-,-,-
Cc1[nH]nc(-c2ccc(O)cc2O)c1Oc1ccccc1,32,-,-,-,-,-
COc1cc(C(=O)Nc2ccc(Nc3ccccc3)cc2)cc(OC)c1OC,-,-,-,-,-,-
Cc1cc(NC(=O)c2cccnc2)ccc1NC(=O)c1cc2ccccc2o1,-,-,-,-,-,-
O=C(/C=C/c1ccc([N+](=O)[O-])cc1)N1CCN(S(=O)(=O)c2cccs2)CC1,-,-,-,-,-,-
SMILES,GRIN3A LBD mod,SUMO Mot1 rescue,H9c2 protect,AHR activator,NTR1 agonist,AI-2 QS mod
Cc1cc(NC(=O)Nc2ccc(OCc3ccccc3)cc2)n(C)n1,-,-,-,-,-,-
CCOC(=O)C1CCN(C(=O)c2ccc3c(=O)n4nc(Nc5ccccc5OC)sc4nc3c2)CC1,.,.,71,.,.,.
Cc1ccc(OCC(=O)N/N=C\c2cn(C)c3ccccc23)c([N+](=O)[O-])c1,-,-,-,-,-,-
O=C1NC2(CCCCCC2)C(=O)N1Cc1ccccc1Cl,-,-,-,-,-,-
COc1cccc(COc2ccccc2C2Nc3ccc(Br)cc3C(=O)N2NC(=O)c2ccncc2)c1 (stereo not drawn),-,-,-,52,-,-
COc1ccc(C(=O)Nc2cccc(NC(=O)c3cccs3)c2)cc1OC,-,-,-,-,-,-
O=C(Nc1ccccc1F)c1oc2ccccc2c1NC(=O)C1CC1,-,-,-,57.0,-,-
O=C1C=C(c2ccc(OC(F)(F)F)cc2)C[C@@H](c2ccc(Cl)cc2)C1,-,-,-,-,-,.
Cc1ccc(C)c(Nc2nc(-c3ccncc3)nc3ccccc23)c1,-,-,-,68,-,-
COc1ccc(NC(=O)CC2C(=O)N(c3cccc(OC)c3)C(=O)N2C(C)C)cc1 (stereo not drawn),-,-,-,-,-,-
Cc1ccc(C)c(-c2cc(C(=O)Nc3sc(C)c(C)c3C(N)=O)c3ccccc3n2)c1,14,-,-,-,-,-
COc1ccc(NS(=O)(=O)c2cc(NC(=O)/C=C/c3cccs3)ccc2N2CCOCC2)cc1,30,-,-,-,-,-
c1cc(-c2ccc(N3CCOCC3)cc2)n2cnnc2c1,.,.,-,.,.,.
COc1ccc(/C=N/Nc2nncc3ccccc23)cc1,-,-,-,48,-,-
Cc1ccc(C)c(NS(=O)(=O)c2ccc3c(c2)Cc2cc(S(=O)(=O)Nc4cc(C)ccc4C)ccc2-3)c1,18,-,-,-,.,.
O=C(CCC(=O)Nc1ccc(Br)cc1)N/N=C/c1ccccc1O,-,-,-,-,-,-
COc1ccc(C(=O)/C(C#N)=N/Nc2cccc([N+](=O)[O-])c2)cc1,10,.,-,.,.,-
CC(=O)NC(c1ccccc1)c1nc(-c2cc3ccccc3o2)cs1 (stereo not drawn),.,.,-,.,.,.
O=C(Cc1ccccc1)N/N=C/c1cccs1,-,-,-,-,-,-
Nc1ccc(Oc2ccc3c(c2)C(=O)N(CC2CCCO2)C3=O)cc1 (stereo not drawn),-,284,-,-,-,-
CC1=Nc2ccccc2/C1=C/c1c(N)n2c(S(=O)(=O)C(C)C)nsc2nc1=O,-,-,-,-,-,-
O=C(/C(=C/c1ccc(Cl)cc1)c1nc2ccccc2[nH]1)c1ccccc1,25.7,-,-,-,-,-
Cc1ccc(N(CC(=O)NC2CCCC2)C(=O)CCCC(=O)Nc2ccccn2)cc1C,-,-,-,-,-,-
CCOC(=O)/C(=N/Nc1ccccc1)c1csc(Nc2ccccc2)n1,26,-,-,-,-,-
O=C(/C=C/c1ccco1)Nc1cccc(S(=O)(=O)N2CCOCC2)c1,-,-,-,50,-,-
COc1cccc(C(=O)c2c(-c3ccccc3)ncc3cc(OC)c(OC)cc23)c1,-,.,-,.,-,.
Oc1ccccc1-c1nnc(COc2ccccc2)o1,-,-,-,-,-,-
CCOC(=O)C1CCN(C(=O)COC(=O)/C=C/c2ccccc2)CC1,-,-,-,-,-,.
COc1cc(NC(=O)c2cc(OC)c(OC)c(OC)c2)cc(-n2cnnn2)c1,-,-,-,-,-,.

# From PubChem BioAssay
